# Results taken from PubChem BioAssay (EPA / NIEHS).
# Results filed as inconclusive are left out. Activity calls are given as the source filed them. How the source made its calls: active means hit-call score of the fitted dose curve at least 0.9, where 1 is the maximum; inconclusive means response in the unintended direction; inactive means score below 0.9.
# How the values were obtained:
# [1] = biological target: Luciferin 4-monooxygenase (Photinus pyralis) (UniProt P08659); experiment: CCTE_Simmons_QuantiLum_inhib_2: CCTE's Firefly Luciferase Inhibition Assay, Simmons Lab (AID 2283767);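 on AC50: potency for inhibitors that lower luciferase luminescence relative to DMSO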
# Outline: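 First, 5 ng purified luciferase in phosphate buffer with BSA is dispensed per well. Next, test chemicals (5 nM to 87.5 uM final, 0.5% DMSO) are added and incubated 30 min at 37C in darkness. Finally, luciferin reagent is injected and luminescence read kinetically.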
# [2] = ACEA_AR_agonist_AUC_viability: ACEA Biosciences xCELLigence Real-Time Cell Analysis on Androgen Receptor Agonism for Viability (AID 2283775);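 on AC50: viability read 80 hours after compound addition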
# Outline: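 22Rv1 cells; impedance growth kinetics; 8-pt 1:4 dilutions from 100 uM top final, ≤0.5% DMSO; n = 2; 80 h read; AUC viability, loss-of-signal vs DMSO.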
# [3] = ACEA_AR_antagonist_AUC_viability: ACEA Biosciences xCELLigence Real-Time Cell Analysis on Androgen Receptor Antagonism for Viability (AID 2283776);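 further: 22Rv1 human prostate cancer cells growing on impedance electrode plates; area under impedance growth curve at 80 h after dosing as viability; hits lower the growth signal relative to DMSO meaning cytotoxicity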
# Outline: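 Viability endpoint from label-free cell-index monitoring: 22Rv1 cultures treated with an eight-point 1:4 dilution series starting at 100 uM final, AUC at 80 h fitted against DMSO.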
# [4] = ArunA_CellTiter_hNP: Viability Assessment in the ArunA Biomedical's Oris Neural Crest (hNC) Cell Migration Assay (AID 2283753)
# Outline: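 Viability read with CellTiter 96 Aqueous One after 72 h chemical exposure of human hNP1 neuroprogenitors, which were plated on Matrigel in LIF/bFGF medium 16 h beforehand. Endpoint fitted in positive direction relative to DMSO.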
# [5] = ArunA_Migration_hNC: ArunA Biomedical's Oris Neural Crest (hNC) Cell Migration Assay (AID 2283755)
# Outline: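 Calcein-AM fluorescence (ex494 nm/em 517 nm) in the stopper-defined detection zone quantifies migration of hNC cells after 72 h chemical exposure; 60,000 cells/well plated on Matrigel with LIF and bFGF, 16 h pre-incubation. DMSO baseline.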
# [6] = ArunA_NOG_NeuriteLength: ArunA Biomedical's Neurite Outgrowth (NOG) Assay for Neurite Length (AID 2283757)
# Outline: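 Total neurite length per neuron, from traced βIII-tubulin-labelled processes longer than 10 um on viable Hoechst-gated cells, was scored as decrease from DMSO. Cells were hESC (H9)-derived neurons given 48 h chemical exposure immediately after seeding.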
# [7] = ArunA_NOG_NeuritesPerNeuron: ArunA Biomedical's Neurite Outgrowth (NOG) Assay for Neurites Per Neuron (AID 2283758)
# Outline: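 Differentiated human H9-derived neurons exposed to chemicals for 48 h from seeding, then stained with Hoechst and βIII-tubulin/DyLight 488. Automated imaging counted neurites (processes >10 um) per valid neuron; loss of signal versus DMSO scored.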
# [8] = system: chicken Androgen Receptor (AR), gene 422165; experiment: ATG_chAR_XSP1: Attagene TRANS-FACTORIAL Multi-Species (XSP1) HepG2 Assay for chicken Androgen Receptor (AR) (AID 2283768)
# Outline: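 Reporter mRNA read by RT-PCR with fluorescent labelling and capillary electrophoresis 24 h after chemical dosing of transiently transfected HepG2 cells. Chicken AR-Gal4 chimera, partially stimulated with 3 nM 6-alpha-fluorotestosterone; activity fitted upward relative to DMSO.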
# [9] = system: frog Androgen Receptor (AR), gene 399456; experiment: ATG_frAR_XSP1: Attagene TRANS-FACTORIAL Multi-Species (XSP1) HepG2 Assay for frog Androgen Receptor (AR) (AID 2283770)
# [10] = system: zebrafish Androgen Receptor (AR), gene 100005148; experiment: ATG_zfAR_XSP1: Attagene TRANS-FACTORIAL Multi-Species (XSP1) HepG2 Assay for zebrafish Androgen Receptor (AR) (AID 2283771)
# Outline: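 Gain-of-signal versus DMSO was measured as reporter transcripts quantified by RT-PCR, fluorescent labelling and capillary electrophoresis after 24 h chemical exposure. The cells were HepG2 expressing a chimeric zebrafish AR-GAL4, co-stimulated with 3 nM 6-alpha-fluorotestosterone.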
# [11] = system: zebrafish Estrogen Receptor (ESR2B), gene 317733; experiment: ATG_zfER2b_XSP1: Attagene TRANS-FACTORIAL Multi-Species (XSP1) HepG2 Assay for zebrafish Estrogen Receptor (ESR2B) (AID 2283773)
# Outline: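 Multiplexed TRANS format in transfected HepG2 liver cells, chimeric NR-Gal4 from zebrafish ESR2B. 24 h dosing; medium contains 3 nM 6-alpha-fluorotestosterone. mRNA induction by RT-PCR/CE, positive direction vs DMSO.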
# [12] = system: frog Estrogen Receptor (ESR2), gene 100174814; experiment: ATG_frER2_XSP1: Attagene TRANS-FACTORIAL Multi-Species (XSP1) HepG2 Assay for frog Estrogen Receptor (ESR2) (AID 2283774)
# Outline: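 HepG2, transient MRTU transfection (GAL4-UAS reporters, exogenous NR-Gal4 chimeras); 24 h compound exposure; 3 nM 6α-fluorotestosterone co-added; total RNA → RT-PCR → 6-FAM primer extension → HpaI → CE. Positive direction vs DMSO.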
# [13] = system: frog Estrogen Receptor (ESR1), gene 398734; experiment: ATG_frER1_XSP1: Attagene TRANS-FACTORIAL Multi-Species (XSP1) HepG2 Assay for frog Estrogen Receptor (ESR1) (AID 2283777)
# Outline: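 Transient MRTU transfection, HepG2 (human liver); 24 h dosing, 3 nM 6α-fluorotestosterone co-added; RNA → RT-PCR → 6-FAM labeling → CE; upward activity vs DMSO.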
# [14] = system: zebrafish Estrogen Receptor (ESR2A), gene 317734; experiment: ATG_zfER2a_XSP1: Attagene TRANS-FACTORIAL Multi-Species (XSP1) HepG2 Assay for zebrafish Estrogen Receptor (ESR2A) (AID 2283778)
# Outline: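 Transient transfection of HepG2 (human liver) with MRTU constructs; chemical dosing for 24 h; medium contained 3 nM 6-alpha-fluorotestosterone to partly stimulate AR. RT-PCR/CE fluorescence of reporter transcripts; positive direction vs DMSO.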
# [15] = biological target: chicken Estrogen Receptor (ESR1), ESR1 (gene 396099) (UniProt P06212); experiment: ATG_chERa_XSP1: Attagene TRANS-FACTORIAL Multi-Species (XSP1) HepG2 Assay for chicken Estrogen Receptor (ESR1) (AID 2283779)
# Outline: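 Read-out: fluorescent reporter mRNA fragments resolved by capillary electrophoresis after RT-PCR and HpaI digestion. Transfected HepG2 cells carried chimeric NR-Gal4 constructs, were dosed 24 h with 3 nM 6-alpha-fluorotestosterone added, and activity was fitted upward relative to DMSO.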
# Sequence of Luciferin 4-monooxygenase (Photinus pyralis) (P08659 whole entry, looked up): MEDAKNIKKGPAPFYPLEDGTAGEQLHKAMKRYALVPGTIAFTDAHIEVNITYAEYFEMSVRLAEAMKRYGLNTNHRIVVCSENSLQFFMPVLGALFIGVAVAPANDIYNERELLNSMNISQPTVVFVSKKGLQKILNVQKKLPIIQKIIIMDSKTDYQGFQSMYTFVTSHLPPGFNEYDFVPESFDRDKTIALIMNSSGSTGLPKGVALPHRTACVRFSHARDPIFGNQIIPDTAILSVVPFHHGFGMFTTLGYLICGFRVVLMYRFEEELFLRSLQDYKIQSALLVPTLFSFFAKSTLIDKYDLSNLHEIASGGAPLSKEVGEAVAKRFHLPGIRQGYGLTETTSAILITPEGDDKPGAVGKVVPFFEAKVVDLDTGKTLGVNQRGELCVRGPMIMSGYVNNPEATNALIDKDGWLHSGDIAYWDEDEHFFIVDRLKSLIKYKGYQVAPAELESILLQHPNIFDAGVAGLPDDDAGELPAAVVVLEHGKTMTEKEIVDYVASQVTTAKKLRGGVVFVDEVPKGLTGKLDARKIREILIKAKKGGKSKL
# Sequence of chicken Estrogen Receptor (ESR1), ESR1 (gene 396099) (P06212 whole entry, looked up, the tested form may be a part): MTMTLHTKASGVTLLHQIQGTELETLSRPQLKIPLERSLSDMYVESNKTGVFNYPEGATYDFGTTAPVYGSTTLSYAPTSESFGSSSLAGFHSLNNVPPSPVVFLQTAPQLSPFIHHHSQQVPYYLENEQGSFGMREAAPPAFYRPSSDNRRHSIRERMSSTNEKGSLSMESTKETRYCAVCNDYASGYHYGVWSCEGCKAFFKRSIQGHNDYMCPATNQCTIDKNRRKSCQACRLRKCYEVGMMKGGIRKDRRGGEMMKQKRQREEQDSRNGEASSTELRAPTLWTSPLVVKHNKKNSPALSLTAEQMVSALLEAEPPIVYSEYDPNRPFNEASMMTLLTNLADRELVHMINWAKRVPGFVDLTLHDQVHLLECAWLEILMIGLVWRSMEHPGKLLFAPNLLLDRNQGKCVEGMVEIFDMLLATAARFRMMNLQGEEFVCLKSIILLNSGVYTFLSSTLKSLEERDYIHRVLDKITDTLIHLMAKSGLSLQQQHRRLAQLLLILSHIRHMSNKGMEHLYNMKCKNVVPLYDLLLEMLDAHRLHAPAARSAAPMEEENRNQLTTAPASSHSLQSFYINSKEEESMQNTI
smiles,measurement,setting,value
CC(C)(C)c1csc(-c2cc3cc(OCc4ccccc4CC(=O)O)ccc3o2)n1,AC50,[1],10.7 µM (active)
same,AC50,[2],21.1 µM (active)
same,AC50,[3],23.7 µM (active)
CCCCCc1ccc(N)cc1,outcome,[1],inactive
same,outcome,[3],inactive
c1ccc2n[nH]nc2c1,outcome,[2],inactive
same,outcome,[3],inactive
CC[C@H](NC(=O)c1cc(F)ccc1NS(=O)(=O)c1cccc2cccnc12)c1ccccc1,AC50,[2],57.2 µM (active)
CN(C[C@@H](CC[N+]12CCC(C3CCCCC3)(CC1)CC2)c1ccc(Cl)c(Cl)c1)C(=O)c1cc(C(F)(F)F)cc(C(F)(F)F)c1,outcome,[1],inactive
same,AC50,[3],5.8 µM (active)
Cc1cccc2ccccc12,outcome,[2],inactive
same,outcome,[3],inactive
COc1cccc([C@H](O)C2CCN(CCc3ccc(F)cc3)CC2)c1OC,AC50,[2],50 µM (active)
same,AC50,[3],35.7 µM (active)
O=C(O)Cc1cc(I)c(Oc2ccc(O)c(I)c2)c(I)c1,outcome,[1],inactive
same,AC50,[3],20.3 µM (active)
Cc1ccc2oc(CN(Cc3ccccc3)C(=O)Nc3c(F)cc(F)cc3F)c(-c3ccc(Cl)cc3)c2c1,AC50,[2],9.77 µM (active)
same,AC50,[3],14.1 µM (active)
CC(C)(c1cc(Br)c(O)c(Br)c1)c1cc(Br)c(O)c(Br)c1,outcome,[4],inactive
same,outcome,[5],inactive
same,outcome,[6],inactive
same,outcome,[7],inactive
same,outcome,[1],inactive
same,outcome,[8],inactive
same,outcome,[9],inactive
same,outcome,[10],inactive
same,outcome,[11],inactive
same,AC50,[12],11.8 µM (active)
same,AC50,[3],24.3 µM (active)
same,outcome,[13],inactive
same,outcome,[14],inactive
same,outcome,[15],inactive
